VHR inh abs = VHR1 phosphatase inhibitors, primary screen, biochemical, absorbance, uHTS; Dual specificity protein phosphatase 3 (Homo sapiens), P51452; recombinant VHR phosphatase, pNPP absorbance; inhibition, % at 13.3 µM; 290,000 compounds, 0.52% hits; in the data active means inhibition above about 50%
Target sequence (P51452 whole entry, looked up): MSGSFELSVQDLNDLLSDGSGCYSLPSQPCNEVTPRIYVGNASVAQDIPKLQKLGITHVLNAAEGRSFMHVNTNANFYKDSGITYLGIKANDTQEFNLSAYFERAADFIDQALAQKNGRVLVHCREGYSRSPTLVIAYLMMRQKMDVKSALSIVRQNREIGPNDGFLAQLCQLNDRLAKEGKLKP
GDH-TPI inh = GDH-TPI coupling enzyme inhibitors, primary screen, artefact control for M. tuberculosis FBA inhibitor project, biochemical, absorbance, full deck; 360,000 compounds, 1.2% hits; AID 588335, 2011; inhibition, % at 4.8 µM; GDH-TPI coupled enzyme counterscreen, NADH absorbance; in the data active means inhibition above about 30%
Mtb hypoxia inh = PubChem AID 1159583; 300,000 compounds, 0.1% hits; M. tuberculosis hypoxia-regulated fluorescent reporter, fluorescence; fluorescence inhibition, % (no concentration beside the values); in the data active means fluorescence inhibition mostly above about 23%, no sharp cut-off; inactive means mostly below about 17%
Mtb bLac sens = beta-lactam sensitization of Mtb H37Rv, H37Rv; M. tuberculosis H37Rv growth with meropenem, percent inhibition; inhibition, % at 25 µM; 330,000 compounds, 0.27% hits; AID 434955, 2010; call rule not given here;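 further: growth measured after seven days incubation then overnight dye step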
FBA Mtb inh = Mtb FBA enzyme inhibitors, primary screen, biochemical, fluorescence, strain H37Rv; purified M. tuberculosis FBA, fluorescence read-out; inhibition, % at 1 µM; 360,000 compounds, 2.3% hits; in the data active means inhibition above about 27%
Each line names hits and unclear results; the compound was inactive in the other large screens. Compounds with a hit are over-represented: about 3.6% of the library has one in this group of screens.

COc1ccc(C=NNC(=O)CC(=O)Nc2cccc(Cl)c2)cc1OC	none (no result: VHR inh abs, GDH-TPI inh, Mtb bLac sens, FBA Mtb inh)
Oc1ccc(/C=N/NC(=S)Nc2cccnc2)c(O)c1O	GDH-TPI inh 37 (no result: Mtb hypoxia inh, Mtb bLac sens)
CC(/C=C/c1ccccc1)=NNC(=O)c1cnccn1	none (no result: VHR inh abs, GDH-TPI inh, Mtb bLac sens, FBA Mtb inh)
COc1ccc(C2C=CCN(C(=O)C3CCCC3)CC(=O)N2Cc2ccc(F)cc2)cc1 (configuration not stated)	none (no result: VHR inh abs, GDH-TPI inh, Mtb bLac sens, FBA Mtb inh)
C#CCOCCOCCOCCNc1nc(N2CCN(C(=O)C(CCCCN)n3cc(C(N)CO)nn3)CC2)nc(N2CCN(C(=O)C(Cc3ccc(O)cc3)n3cc(C(N)C(C)CC)nn3)CC2)n1 (configuration not stated)	none (no result: VHR inh abs, GDH-TPI inh, Mtb bLac sens, FBA Mtb inh)
COc1ccccc1N/C=C/c1onc(C)c1[N+](=O)[O-]	none
CCCCC1S/C(=N/N=Cc2cccs2)NC1=O (configuration not stated)	none (no result: VHR inh abs, GDH-TPI inh, Mtb bLac sens, FBA Mtb inh)
COc1ccc(C=NNC(=O)NN=Cc2ccc(OC)c(OC)c2)cc1OC	GDH-TPI inh 47.8 (no result: VHR inh abs, Mtb bLac sens)
O=C(O)CC1S/C(=N/N=C/c2ccc(-c3ccccc3[N+](=O)[O-])o2)NC1=O (configuration not stated)	GDH-TPI inh 40 (no result: Mtb hypoxia inh)
C=CCn1c(-c2ccccc2)nc2nc3ccccc3nc21	GDH-TPI inh 39.0, FBA Mtb inh 126.5
N#Cc1c(NC(=O)c2ccc(-c3ccccc3[N+](=O)[O-])o2)sc2c1CCCC2	GDH-TPI inh 32 (no result: Mtb hypoxia inh)
COc1ccccc1N1CCN(N=C(C)c2ccccc2O)CC1	none (no result: VHR inh abs, GDH-TPI inh, Mtb bLac sens, FBA Mtb inh)
COc1ccc(C=NNc2nc(-c3cccc(S(=O)(=O)N4CCCC4)c3)cs2)cc1OC	none (no result: VHR inh abs, GDH-TPI inh, Mtb bLac sens, FBA Mtb inh)
CC(=O)c1ccc(N2CCN(C(=O)c3ccc4[nH]c(C)c(C)c4c3)CC2)cc1	GDH-TPI inh 35.4 (no result: VHR inh abs)
COC(=O)C1=C(C)NC(=O)C1=Cc1ccc(CNS(=O)(=O)c2ccc(C)cc2)o1	none (no result: VHR inh abs, GDH-TPI inh, Mtb bLac sens, FBA Mtb inh)
COc1ccccc1N1CCN(C2CCCN(S(=O)(=O)c3ccccc3)C2)CC1 (configuration not stated)	Mtb bLac sens inconclusive, FBA Mtb inh 163.1
CC1CCc2c(sc(NC(=O)c3ccc(-c4ccccc4[N+](=O)[O-])o3)c2C#N)C1 (configuration not stated)	none
NC1=NCC(Cc2ccc(O)cc2)N1CCc1cc(C(F)(F)F)cc(C(F)(F)F)c1 (configuration not stated)	none (no result: VHR inh abs, GDH-TPI inh, Mtb bLac sens, FBA Mtb inh)
COc1cc(C2CC(c3ccccc3)=NN2c2ccccc2)ccc1OCC(=O)O (configuration not stated)	FBA Mtb inh active
CCOc1ccc(/C=N/Nc2cc(N3CCOCC3)nc(C)n2)c(O)c1	GDH-TPI inh 34.2 (no result: Mtb hypoxia inh)
CCOc1cc(C(=O)NCc2ccc(C)cc2)ccc1OCC(=O)N1CCOCC1	VHR inh abs 51
CC1CN(C(C)CO)C(=O)Cc2cc(NC(=O)NC3CCCCC3)ccc2OC1CN(C)S(=O)(=O)c1ccccc1 (configuration not stated)	none (no result: VHR inh abs, GDH-TPI inh, Mtb bLac sens, FBA Mtb inh)
COc1ccc2cc(C(=O)C3CCCN(C4CCOCC4)C3)ccc2c1 (configuration not stated)	FBA Mtb inh 148
COc1ccc(C2C3=C(CC(c4ccco4)CC3=O)Nc3ccccc3N2C(C)=O)cc1 (configuration not stated)	GDH-TPI inh 33.9 (no result: Mtb hypoxia inh)
O=C(O)c1cccc(Cn2c(Cl)c(C=NNc3ccccc3)sc2=O)c1	none (no result: VHR inh abs, GDH-TPI inh, Mtb bLac sens, FBA Mtb inh)
Cc1ccc(C)c(Oc2coc3cc(OCC(=O)Nc4ccccc4C(C)C)ccc3c2=O)c1	none (no result: GDH-TPI inh, FBA Mtb inh)
C(=N\n1cnc2ccccc21)/c1cccnc1	none (no result: Mtb hypoxia inh)
COc1cccc(OCc2cc(C=NNc3ccc(C(=O)O)cc3)ccc2OC)c1	none (no result: VHR inh abs, GDH-TPI inh, Mtb bLac sens, FBA Mtb inh)
CCCc1cc(=O)oc2c3c(cc(OCC(=O)NCc4ccccn4)c12)OC(C)(C)CC3	FBA Mtb inh 191.8 (no result: Mtb hypoxia inh)
O=C(COc1ccc(C=NNC(=O)c2ccccc2Br)cc1)Nc1ccccc1	none (no result: VHR inh abs, GDH-TPI inh, Mtb bLac sens, FBA Mtb inh)
COC(=O)c1ccccc1NC(=O)C(=O)NCc1ccncc1	VHR inh abs 56.3

Screening data: PubChem BioAssay, several laboratories
